# Experimental data taken from the supplement of paper PMC10849652.
# About 7,900 targets were measured; listed, in parts, are those with a hit and a random draw of the rest. About 0.6% of all pairs of compound and target were hits. Values without a mark were called inactive.
# Columns and labels:
# Experiment in all cases: log2 fold change, soluble protein after heating vs DMSO (PISA); higher = thermal stabilisation; K562 cells, 10 uM, 30 min; active = over 0.2 and 3.5 SD of the protein, either way, in both replicates (recomputed)
# [1] = compound: CC1=C(C=C(C=C1)NC(=O)C2=CC(=CC=C2)C(C)(C)C#N)NC3=CC4=C(C=C3)N=CN(C4=O)C
# Method in brief: (§1)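 K562 cells (2×10^6 cells/mL) were treated with 10 μM compound for 30 min, and aliquots were heated for 3 min over 48°C-58°C. Pooled aliquots were extracted in PBS with 0.5% NP-40 at 4°C, and the supernatant after 21,000xg for 90 min was measured by TMTpro 16plex LC-MS/MS with channel sums equalised. Reported thermal stability, relative to control samples and from duplicates, is a log2 fold change.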
# [2] = compound: CC1=C(C=C(C=C1)NC(=O)C2=CC(=CC=C2)N(C)C)NC(=O)C3=CC=C(C=C3)O
# Method in brief: as §1
# [3] = compound: CC1=CC=C(C=C1)SC2=C3C=C(SC3=CN=C2)C(=O)N
# Method in brief: as §1
# [4] = compound: CC1=NC(=CC=C1)C2=C(N=C(N2)C(C)(C)C)C3=CC4=NC=CN=C4C=C3
# Method in brief: as §1
# [5] = compound: CCCCN(Cc1ccc(C(=O)NO)cc1)C(=O)Nc1ccccc1 [Nexturastat A]
# Method in brief: as §1
# [6] = compound: CCCS(=O)(=O)Nc1ccc(F)c(C(=O)c2c[nH]c3ncc(-c4ccc(Cl)cc4)cc23)c1F [vemurafenib]
# Method in brief: as §1
# [7] = compound: CCCS(=O)(=O)Nc1ccc(F)c(C(=O)c2c[nH]c3ncc(Cl)cc23)c1F
# Method in brief: as §1
# [8] = compound: CCCc1cc(C)[nH]c(=O)c1CNC(=O)c1cc(-c2ccnc(N3CCN(C)CC3)c2)cc2c1cnn2C(C)C
# Method in brief: as §1
# [9] = compound: CCN(CC)Cc1ccc2cc(COC(=O)Nc3ccc(C(=O)NO)cc3)ccc2c1 [givinostat]
# Method in brief: as §1
# [10] = compound: CCN(CCCOc1ccc2c(Nc3cc(CC(=O)Nc4cccc(F)c4)[nH]n3)ncnc2c1)CCOP(=O)(O)O [barasertib]
# Method in brief: as §1
# [11] = compound: CC[C@@H]1C(=O)N(C)c2cnc(Nc3ccc(C(=O)NC4CCN(C)CC4)cc3OC)nc2N1C1CCCC1
# Method in brief: as §1
# [12] = compound: CC[C@@H]1C(=O)N(C)c2cnc(Nc3ccc(C(=O)N[C@H]4CC[C@H](N5CCN(CC6CC6)CC5)CC4)cc3OC)nc2N1C(C)C [volasertib]
# Method in brief: as §1
# [13] = compound: CC[C@H](C)N1C=C(C2=C(C=C(C=C21)C3=CN=C(C=C3)N4CCNCC4)C(=O)NCC5=C(C=C(NC5=O)C)C)C
# Method in brief: as §1
# [14] = compound: CC[C@H](C)[C@@H](C(=O)N[C@@H]([C@@H](C)O)C(=O)N[C@@H](CC(C)C)C(=O)[C@]1(CO1)C)NC(=O)[C@H]([C@@H](C)CC)N(C)C(=O)C [epoxomicin]
# Method in brief: as §1
# [15] = compound: CCn1c(C(=O)N(C2CC2)C2CC2)cc2c3c(ncn3C)c(Nc3cc(C)n(C)n3)nc21
# Method in brief: as §1
# [16] = compound: CCn1cc(-c2ccnc3[nH]c(-c4cccc(CN(C)C)c4)cc23)c(-c2ccc(NC(=O)N(C)C)cc2)n1
# Method in brief: as §1
# [17] = compound: CN(C)CC(=O)Nc1ccc2[nH]c(=O)c3ccccc3c2c1
# Method in brief: as §1
# [18] = compound: CN(CCOC1=CC=C(C=C1)C[C@H]2C(=O)NC(=O)S2)C3=CC=CC=N3 (racemic) [rosiglitazone]
# Method in brief: as §1
# [19] = compound: CN1C2=C(C3=C1C(=O)N(N=C3)CC4=CC(=CC=C4)N)SC(=C2)S(=O)C
# Method in brief: as §1
# [20] = compound: CN1CCC(CNc2ccc3ncc(-c4cccc(OC(F)(F)F)c4)n3n2)CC1
# Method in brief: as §1
# Chain of UniProt Q96AX1 (Q96AX1 whole entry, looked up): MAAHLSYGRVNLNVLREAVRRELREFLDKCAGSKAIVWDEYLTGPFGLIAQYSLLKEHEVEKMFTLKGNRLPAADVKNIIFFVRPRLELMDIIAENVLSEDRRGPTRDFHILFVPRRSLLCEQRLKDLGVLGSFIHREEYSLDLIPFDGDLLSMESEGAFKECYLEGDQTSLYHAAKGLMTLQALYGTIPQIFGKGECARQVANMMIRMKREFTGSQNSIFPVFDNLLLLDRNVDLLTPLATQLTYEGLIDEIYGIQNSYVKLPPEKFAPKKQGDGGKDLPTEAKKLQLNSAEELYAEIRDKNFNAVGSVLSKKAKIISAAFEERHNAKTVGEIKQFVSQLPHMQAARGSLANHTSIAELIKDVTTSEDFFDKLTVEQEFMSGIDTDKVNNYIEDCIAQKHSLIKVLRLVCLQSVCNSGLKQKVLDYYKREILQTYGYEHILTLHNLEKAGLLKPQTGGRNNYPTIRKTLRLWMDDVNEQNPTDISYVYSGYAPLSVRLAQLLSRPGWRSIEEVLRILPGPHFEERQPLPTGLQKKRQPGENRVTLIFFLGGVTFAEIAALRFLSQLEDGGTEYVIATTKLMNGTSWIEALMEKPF
# Chain of UniProt Q15642 (Q15642 whole entry, looked up): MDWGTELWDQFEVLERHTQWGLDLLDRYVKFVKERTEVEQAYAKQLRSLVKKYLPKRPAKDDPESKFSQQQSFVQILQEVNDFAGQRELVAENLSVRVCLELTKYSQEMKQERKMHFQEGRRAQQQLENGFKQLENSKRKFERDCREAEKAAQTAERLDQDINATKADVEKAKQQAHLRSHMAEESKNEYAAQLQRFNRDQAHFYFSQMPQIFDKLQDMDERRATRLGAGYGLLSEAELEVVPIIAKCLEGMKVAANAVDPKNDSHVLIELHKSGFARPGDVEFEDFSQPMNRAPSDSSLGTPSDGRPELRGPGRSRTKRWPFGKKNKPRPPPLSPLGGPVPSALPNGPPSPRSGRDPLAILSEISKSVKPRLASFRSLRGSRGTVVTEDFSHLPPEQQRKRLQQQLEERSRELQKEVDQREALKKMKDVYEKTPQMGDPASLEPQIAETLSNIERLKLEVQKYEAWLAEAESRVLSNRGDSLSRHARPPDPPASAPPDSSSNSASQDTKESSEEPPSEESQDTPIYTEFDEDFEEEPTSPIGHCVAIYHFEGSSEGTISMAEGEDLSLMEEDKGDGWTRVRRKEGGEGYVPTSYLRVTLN
# Chain of UniProt Q9NP79 (Q9NP79 whole entry, looked up): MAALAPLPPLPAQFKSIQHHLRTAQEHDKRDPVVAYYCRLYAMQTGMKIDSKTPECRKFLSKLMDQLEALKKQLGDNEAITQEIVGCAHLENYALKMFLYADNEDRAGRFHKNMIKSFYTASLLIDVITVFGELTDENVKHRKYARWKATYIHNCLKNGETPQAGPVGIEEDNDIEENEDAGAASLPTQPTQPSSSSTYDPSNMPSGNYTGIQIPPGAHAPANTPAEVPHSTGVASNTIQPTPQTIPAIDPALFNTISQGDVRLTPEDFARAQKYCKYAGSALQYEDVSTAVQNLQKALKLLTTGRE
# Chain of UniProt Q9NYU2 (Q9NYU2 whole entry, looked up): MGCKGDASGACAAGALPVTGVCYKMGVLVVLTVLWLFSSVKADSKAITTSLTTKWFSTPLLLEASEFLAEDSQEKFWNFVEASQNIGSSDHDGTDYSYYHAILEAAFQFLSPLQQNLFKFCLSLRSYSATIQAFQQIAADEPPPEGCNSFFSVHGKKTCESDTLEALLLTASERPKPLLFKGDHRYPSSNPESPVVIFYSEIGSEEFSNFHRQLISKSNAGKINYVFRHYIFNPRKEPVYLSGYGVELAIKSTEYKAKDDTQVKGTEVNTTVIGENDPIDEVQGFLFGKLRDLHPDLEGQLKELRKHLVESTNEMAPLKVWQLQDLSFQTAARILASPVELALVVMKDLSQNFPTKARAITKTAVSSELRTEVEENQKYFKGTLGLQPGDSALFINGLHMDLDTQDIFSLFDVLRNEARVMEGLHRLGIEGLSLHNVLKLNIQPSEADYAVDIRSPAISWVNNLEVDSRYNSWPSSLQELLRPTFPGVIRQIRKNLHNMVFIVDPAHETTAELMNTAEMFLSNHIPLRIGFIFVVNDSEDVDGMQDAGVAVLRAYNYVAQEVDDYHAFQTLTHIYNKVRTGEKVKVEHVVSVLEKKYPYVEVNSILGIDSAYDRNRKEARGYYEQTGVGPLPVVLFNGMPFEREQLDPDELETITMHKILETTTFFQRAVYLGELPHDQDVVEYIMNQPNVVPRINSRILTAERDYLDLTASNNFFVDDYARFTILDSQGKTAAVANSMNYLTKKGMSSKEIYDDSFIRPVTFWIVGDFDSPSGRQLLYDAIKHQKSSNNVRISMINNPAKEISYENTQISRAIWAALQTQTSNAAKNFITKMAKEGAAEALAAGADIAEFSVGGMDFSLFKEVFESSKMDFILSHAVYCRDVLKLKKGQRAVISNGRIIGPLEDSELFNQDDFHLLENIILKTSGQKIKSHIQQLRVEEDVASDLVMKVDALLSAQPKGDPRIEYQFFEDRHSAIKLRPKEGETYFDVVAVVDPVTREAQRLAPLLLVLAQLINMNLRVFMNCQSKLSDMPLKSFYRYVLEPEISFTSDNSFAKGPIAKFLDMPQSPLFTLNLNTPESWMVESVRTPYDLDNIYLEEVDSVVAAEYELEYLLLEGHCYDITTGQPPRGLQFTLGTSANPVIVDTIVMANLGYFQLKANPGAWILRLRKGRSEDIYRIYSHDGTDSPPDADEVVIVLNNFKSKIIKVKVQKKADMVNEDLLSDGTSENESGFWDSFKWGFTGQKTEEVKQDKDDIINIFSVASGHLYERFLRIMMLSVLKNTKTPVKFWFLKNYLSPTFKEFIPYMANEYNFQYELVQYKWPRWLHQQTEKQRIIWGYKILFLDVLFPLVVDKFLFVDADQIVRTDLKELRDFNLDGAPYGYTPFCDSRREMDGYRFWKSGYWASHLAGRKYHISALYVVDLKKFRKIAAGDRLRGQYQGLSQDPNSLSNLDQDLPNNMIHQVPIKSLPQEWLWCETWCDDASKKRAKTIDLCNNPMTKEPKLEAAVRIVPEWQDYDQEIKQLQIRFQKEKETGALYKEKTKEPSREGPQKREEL
# Chain of UniProt Q9BZI7 (Q9BZI7 whole entry, looked up): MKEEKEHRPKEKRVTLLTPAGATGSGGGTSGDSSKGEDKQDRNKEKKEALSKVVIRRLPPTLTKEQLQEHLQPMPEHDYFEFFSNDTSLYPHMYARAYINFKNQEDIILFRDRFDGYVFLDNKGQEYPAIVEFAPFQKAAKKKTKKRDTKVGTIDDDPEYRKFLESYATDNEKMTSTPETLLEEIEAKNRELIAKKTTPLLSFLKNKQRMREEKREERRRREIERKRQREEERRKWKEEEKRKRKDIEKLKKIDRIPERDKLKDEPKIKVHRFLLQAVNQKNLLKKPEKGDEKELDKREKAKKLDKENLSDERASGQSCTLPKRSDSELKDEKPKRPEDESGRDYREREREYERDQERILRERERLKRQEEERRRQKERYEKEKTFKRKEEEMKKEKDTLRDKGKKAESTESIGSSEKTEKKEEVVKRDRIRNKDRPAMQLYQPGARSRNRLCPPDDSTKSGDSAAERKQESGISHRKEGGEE
# Chain of UniProt Q6BDS2 (Q6BDS2 whole entry, looked up): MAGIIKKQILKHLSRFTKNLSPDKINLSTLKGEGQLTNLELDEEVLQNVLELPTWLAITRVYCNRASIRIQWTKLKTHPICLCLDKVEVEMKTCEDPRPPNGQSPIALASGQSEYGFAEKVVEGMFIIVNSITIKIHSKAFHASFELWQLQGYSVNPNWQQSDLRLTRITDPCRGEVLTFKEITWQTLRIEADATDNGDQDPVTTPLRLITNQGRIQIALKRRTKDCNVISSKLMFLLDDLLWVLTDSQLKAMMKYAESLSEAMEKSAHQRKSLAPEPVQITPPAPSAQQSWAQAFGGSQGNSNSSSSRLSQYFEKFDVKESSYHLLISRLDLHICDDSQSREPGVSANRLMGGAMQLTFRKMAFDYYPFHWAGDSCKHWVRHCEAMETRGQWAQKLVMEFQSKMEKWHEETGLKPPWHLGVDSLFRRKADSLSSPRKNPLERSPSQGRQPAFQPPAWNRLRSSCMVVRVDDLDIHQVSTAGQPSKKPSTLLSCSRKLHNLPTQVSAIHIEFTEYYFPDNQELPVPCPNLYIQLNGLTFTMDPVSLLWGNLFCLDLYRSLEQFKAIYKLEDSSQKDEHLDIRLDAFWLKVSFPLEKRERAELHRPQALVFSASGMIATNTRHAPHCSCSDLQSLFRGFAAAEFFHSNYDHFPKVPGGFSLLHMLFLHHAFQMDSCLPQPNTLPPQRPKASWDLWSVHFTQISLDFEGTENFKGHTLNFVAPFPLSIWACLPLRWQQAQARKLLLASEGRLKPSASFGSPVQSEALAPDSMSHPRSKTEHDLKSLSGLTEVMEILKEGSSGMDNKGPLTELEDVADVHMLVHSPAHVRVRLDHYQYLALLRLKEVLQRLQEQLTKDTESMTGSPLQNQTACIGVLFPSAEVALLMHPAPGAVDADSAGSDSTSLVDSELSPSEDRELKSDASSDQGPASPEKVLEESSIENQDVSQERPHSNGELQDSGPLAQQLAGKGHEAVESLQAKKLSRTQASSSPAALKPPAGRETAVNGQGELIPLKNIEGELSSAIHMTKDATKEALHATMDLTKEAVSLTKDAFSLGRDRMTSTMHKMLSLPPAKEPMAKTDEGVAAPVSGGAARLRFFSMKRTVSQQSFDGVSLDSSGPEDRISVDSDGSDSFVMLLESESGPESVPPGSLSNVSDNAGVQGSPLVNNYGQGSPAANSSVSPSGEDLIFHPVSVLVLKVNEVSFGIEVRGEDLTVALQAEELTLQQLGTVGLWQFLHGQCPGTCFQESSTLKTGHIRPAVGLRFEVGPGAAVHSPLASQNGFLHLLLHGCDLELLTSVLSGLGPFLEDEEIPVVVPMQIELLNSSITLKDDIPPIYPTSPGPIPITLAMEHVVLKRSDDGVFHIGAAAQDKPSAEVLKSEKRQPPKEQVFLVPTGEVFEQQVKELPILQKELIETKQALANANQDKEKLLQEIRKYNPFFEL
Target,log2 fold change [1],log2 fold change [2],log2 fold change [3],log2 fold change [4],log2 fold change [5],log2 fold change [6],log2 fold change [7],log2 fold change [8],log2 fold change [9],log2 fold change [10],log2 fold change [11],log2 fold change [12],log2 fold change [13],log2 fold change [14],log2 fold change [15],log2 fold change [16],log2 fold change [17],log2 fold change [18],log2 fold change [19],log2 fold change [20]
XPNPEP3 (UniProt Q9NQH7),-0.045,0.024,0.005,0.017,-0.08,0.011,-0.012,0.013,-0.218,-0.016,0.046,0.075,0.069,0.075,0.01,-0.076,-0.004,-0.002,-0.022,0.012
UPF3B (UniProt Q9BZI7),-0.047,-0.004,0,-0.053,0.29,-0.108,-0.069,0.139,0.03,-0.058,0.146,0.333,0.059,-0.388,0.084,0.271,-0.1,-0.094,0.28,0.341
TPP1 (UniProt O14773),0.006,0.037,0.02,0.03,-0.007,-0.006,-0.021,0,-0.015,-0.018,-0.647 (active),-1.09 (active),-0.002,0.019,0.033,-0.117,0.007,0.007,-0.001,-0.569 (active)
TRIP10 isoform 2 (UniProt Q15642),-0.068,-0.04,0.019,0.046,0.12,0.026,0.177,0.004,0.01,0.011,-0.033,-0.276,-0.018,-0.285,-0.073,-0.101,-0.18,-0.012,0.045,-0.075
VTA1 (UniProt Q9NP79),0.011,-0.019,0.044,0.034,-0.041,0.042,0.082,-0.065,-0.005,0.041,-0.172,-0.291 (active),0.06,0.024,0.026,-0.045,0.048,0.016,-0.041,-0.079
UBC (UniProt P0CG48),0.007,-0.091,-0.001,-0.032,0.151,-0.016,-0.08,-0.017,0.028,-0.018,0.065,0.087,0.015,0.401 (active),0.026,0.024,0.003,0.003,-0.023,0.158
TRAPPC8 (UniProt Q9Y2L5),0.079,-0.036,-0.009,-0.022,0.024,0.026,0.066,0.012,0.066,0.033,-0.092,-0.287 (active),0.077,0.033,-0.023,-0.073,0.015,0.059,0.04,-0.099
TSFM (UniProt P43897),0.253,-0.167,0.021,0.11,-0.057,0.08,0.034,0.181,0.041,0.075,-0.003,-0.092,0.046,0.212,-0.062,0.074,0.081,0.069,-0.041,-0.056
UHRF1BP1 (UniProt Q6BDS2),-0.068,-0.039,-0.012,-0.011,0.043,-0.035,-0.043,-0.022,-0.012,-0.009,0.137,0.131,0.036,-0.067,-0.013,-0.105,0.012,0.019,-0.09,0.211 (active)
VAMP7 (UniProt P51809),-0.014,0.011,0.053,0.005,-0.069,0.022,-0.01,-0.016,0.011,0.017,-0.057,-0.019,0.009,0.045,0.012,-0.026,0.014,-0.022,-0.07,-0.181
U2AF2 (UniProt P26368),-0.076,0.005,-0.066,0.047,-0.048,0.031,0.001,-0.028,0.002,-0.015,-0.057,-0.231 (active),0.039,-0.024,0.029,0,0.002,0.003,0,-0.307 (active)
UGGT1 (UniProt Q9NYU2),-0.001,0.004,0.001,-0.018,0.014,0,0.003,0.024,0.02,0,-0.01,-0.058,0.03,-0.006,0.019,0.002,-0.024,-0.004,0.008,0.049
"WASHC2C, A0A096LPC5",-0.059,0.062,-0.107,-0.041,0,0.039,-0.206,-0.101,-0.012,-0.037,0.034,-0.111,-0.03,-0.016,0.063,-0.132,0.012,0.067,0.142,-0.507 (active)
XPO5 (UniProt Q9HAV4),0.031,-0.039,0.054,0.031,-0.053,0.013,0.056,0.014,-0.029,0.029,-0.122,-0.263 (active),0.063,0.073,0.01,-0.04,0.018,0.035,-0.027,-0.302 (active)
WDR41 (UniProt Q9HAD4),0.044,0,-0.007,0.001,0.002,0.008,0.036,-0.011,-0.04,0.033,-0.169,-0.282 (active),-0.056,0.061,-0.026,-0.043,0.012,0.007,-0.076,-0.115
VPS33A (UniProt Q96AX1),-0.013,-0.074,-0.016,-0.021,-0.024,0.003,0.036,0.04,0.058,0.068,-0.224,-0.359 (active),0.043,0.039,-0.031,-0.004,0.059,0.062,0.035,-0.208
